Compounds with a hit are over-represented: about 18% of the library has one in this group of screens.
IL1B secr inh – inhibitors of inflammasome signaling (IL-1 beta secretion) | THP-1 LPS/ATP IL-1B secretion, AlphaLISA, 16 h; active compounds read low | activity change, % at 57.5 µM | hit rate 4.7% among 360,000; in the data active means activity change below about -50%; inconclusive means mostly about -30% to -49%
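Secreted IL-1B measured by AlphaLISA bead assay after 16 h compound exposure of THP-1 cells; compounds (final up to 57.5 uM) added 1 h before LPS (250 ng/mL) and ATP (1.25 mM) stimulation; lower signal means less secretion.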
TDP1 block – inhibitors of human tyrosyl-DNA phosphodiesterase TDP1; Q9NUW8; recombinant TDP1, AlphaScreen DNA substrate cleavage; Potency, µM (top dose mostly 130 µM), hits mostly inhibitors; hit rate 0.28% among 350,000; AID 485290; further: nearly all actives have a fitted effect of over 40% in size
Target sequence (Q9NUW8 whole entry, looked up): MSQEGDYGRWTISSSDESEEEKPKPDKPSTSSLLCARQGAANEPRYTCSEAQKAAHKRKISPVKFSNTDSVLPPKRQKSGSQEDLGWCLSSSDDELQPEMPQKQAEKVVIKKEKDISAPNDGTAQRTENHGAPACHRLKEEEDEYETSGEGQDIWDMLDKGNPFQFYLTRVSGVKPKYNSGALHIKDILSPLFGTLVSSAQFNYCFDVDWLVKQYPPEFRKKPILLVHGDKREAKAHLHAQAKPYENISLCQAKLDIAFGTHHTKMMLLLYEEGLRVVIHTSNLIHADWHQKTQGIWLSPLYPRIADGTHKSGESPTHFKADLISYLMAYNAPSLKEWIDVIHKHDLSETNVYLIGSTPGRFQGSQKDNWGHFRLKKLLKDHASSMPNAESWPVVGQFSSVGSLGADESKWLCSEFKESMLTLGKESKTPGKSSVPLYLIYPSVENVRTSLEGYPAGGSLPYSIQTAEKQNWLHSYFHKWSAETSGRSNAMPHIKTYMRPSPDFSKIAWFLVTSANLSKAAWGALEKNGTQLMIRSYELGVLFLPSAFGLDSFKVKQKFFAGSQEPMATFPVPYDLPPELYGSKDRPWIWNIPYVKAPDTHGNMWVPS
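Compounds were preincubated with Tdp1 (1 nM final) for 15 min at room temperature before substrate (15 nM final) started a 5 min reaction; beads (10 ug/ml final) were then added for 10 min before AlphaScreen detection.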
CtBP-E1A inh – inhibitors of CtBP/E1A interaction; AID 651724; hit rate 0.49% among 340,000; AlphaScreen GST-E1A/His-CtBP binding, 1536-well; active compounds read low; activity change, % (test concentration not listed); in the data active means activity change below about -65%; inconclusive means mostly about -30% to -63%
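AlphaScreen with 125 nM GST-E1A and 125 nM His-CtBP (5X stocks) in Tris pH 8.0, 300 mM NaCl, BSA, Tween 20, TCEP. Compounds preincubated 2 h at 37 deg C, then glutathione donor/nickel acceptor beads added for 1 h at 37 deg C in dark.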
DT40 TDP1 no CPT – qHTS for Inhibitors of human tyrosyl-DNA phosphodiesterase 1 (TDP1): qHTS in cells in absence of CPT; DT40 Tdp1-/- hTDP1 cells, no CPT, ATP luminescence, 48 h; Potency, µM (top dose mostly 46.2 µM), most hits filed as inhibitors; hit rate 15% among 420,000; further: nearly all actives have a fitted effect of over 55% in size
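Growth kinetics read by CellTiter-Glo luminescence after ≥48 hr at 37 °C. Cells: DT40 Tdp1-/- stably carrying human TDP1, 400 per well, compound exposure in the absence of CPT (DMSO vehicle).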
DT40 TDP1 CPT – DT40-hTDP1 cell growth loss with CPT. chicken DT40 Tdp1-/-;hTDP1 cells + 20 nM CPT, ATP luminescence, 48 h. Potency, µM (series often up to 46.2 µM), most hits filed as inhibitors. hit rate 12% among 420,000. AID 686979; further: nearly all actives have a fitted effect of over 55% in size
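Cell growth measured by CellTiter-Glo luminescence after a minimum 48 h, 37 C compound exposure with 20 nM CPT in Tdp1-knockout DT40 cells stably expressing hTDP1, seeded 400/well; qHTS titration format.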
Six1-Eya2 inh – Six1/Eya2 interaction inhibition; Q15475+O00167; AlphaScreen GST-Six1/His-Eya2 binding, biochemical; active compounds read low; activity change, % (concentration not given with the values); hit rate 0.56% among 360,000; AID 651725; in the data active means activity change below about -65%; inconclusive means mostly about -30% to -63%
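Homogeneous AlphaScreen proximity assay pairing GST-Six1 with His-tagged Eya2 (added as 5X mix: 250 nM and 500 nM) in 50 mM Tris pH 8.0, 300 mM NaCl, 1 mM TCEP. Glutathione donor and nickel acceptor beads; 1 h, 37 °C, dark.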
Numbers stand for hits; i = inactive; ? = inconclusive; nt = not tested or not shown; [ ] = remark or other dose. Unless noted, the call rests on the fitted dose curve; in most records, active means well fitted curve in the direction sought with a large enough effect; inconclusive means small, poorly fitted or top-dose-only effect, or another doubt; inactive means no such curve, though single readings can be large; an effect the other way counts as inactive or inconclusive.

SMILES | IL1B secr inh | TDP1 block | CtBP-E1A inh | DT40 TDP1 no CPT | DT40 TDP1 CPT | Six1-Eya2 inh
O=C(Nc1ccccc1Cl)c1cc(C2CCCN(C(=O)CCc3ccccc3)C2)on1 (stereo not given) | i | nt | i | ? | i | i
Nc1ccc(/C=C/c2ccnc3ccccc23)cc1[N+](=O)[O-] | nt | nt | nt | 5µM | 10µM | nt
C=CCN=c1scc(-c2ccco2)n1/N=C/c1ccc(O)c(O)c1O | -51 | nt | -78 | 5.8µM | 10µM | -67
COc1cc(/C=N/n2c(-c3ccc4c(c3)NC(=O)CO4)csc2=Nc2cccc(C)c2)ccc1O | ? | i | i | ? | 13µM | ?
COc1ccc(S(=O)(=O)Nc2ccc(F)c(F)c2)cc1Cl | i | i | i | i | ? | i
CC(=NNc1nc2ccccc2o1)c1cc2ccccc2cn1 | -102.3 | nt | -65.5 | 0.13µM | 0.13µM | -92.7
Cn1c(=O)n(CCCOc2ccc(Br)cc2)c2ccccc21 | i | i | i | ? | i | i
CN(Cc1ccno1)Cc1cn(C)nc1-c1ccc(Oc2ccccc2)cc1 | i | i | i | ? | ? | i
CC1(c2ccc(OC(F)F)cc2)NC(=O)N(CC(=O)NCCC2=CCCCC2)C1=O (stereo not given) | i | i | i | i | i | i
CCOC(=O)C(=NC(C)(C)C)NNc1cc(Cl)ccc1Cl | i | i | i | ? | i | i
COc1ccc(C(=O)NNC(=S)NC(=O)c2ccco2)cc1 | i | i | i | 8.2µM | 5.17µM | i
CCOc1ccc(NC(=O)c2cnc(N3CCCC3)nc2C)cc1 | nt | i | nt | ? | i | nt
CC(C(=O)NC(C)(C)C)N(Cc1cccs1)C(=O)CCN1CCc2ccccc21 (stereo not given) | i | i | i | ? | 23µM | i
CCn1c(=O)c(CCC(=O)NCC2CCCO2)c(C)c2c(C)nn(-c3ccc(C)cc3)c21 (stereo not given) | i | i | i | ? | 23.1µM | i
Cc1ccc(CCNC(=O)c2cc(-c3ccccc3)n[nH]2)cc1 | nt | i | nt | ? | ? | nt
CC(NC(=O)c1cccs1)c1nnc(SCc2ccc(Cl)cc2Cl)n1C (stereo not given) | i | i | i | 16.4µM | ? | i
CCn1c(=N)c(C(=O)NC)cc2c(=O)n3cccc(C)c3nc21 | i | i | i | 16µM | ? | i
CC(=O)O[C@@]12CO[C@@H]1C[C@H](O)[C@@]1(C)C(=O)[C@H](O)C3=C(C)[C@@H](OC(=O)[C@H](O)[C@@H](NC(=O)OC(C)(C)C)c4ccccc4)C[C@](O)([C@@H](OC(=O)c4ccccc4)[C@H]21)C3(C)C | nt | i | nt | nt | nt | nt
CC(=O)c1ccc(S(=O)(=O)Nc2cccc(-c3ccc4nncn4n3)c2)cc1 | i | i | i | i | i | i
COc1ccc(-c2ccc3c(c2)S(=O)(=O)c2cccc(C(=O)N4CCN(C5CCCCC5)CC4)c2C3=O)cc1OC | i | i | i | ? | 18µM | i
CC(C)c1ccc(/C=C(\c2nc3ccccc3[nH]2)S(=O)(=O)c2ccccc2)cc1 | -103.3 | i | i | 4.61µM | 4.61µM | i
Cc1ccc2c(NC(=O)c3ccco3)cccc2n1 | i | i | i | i | i | i
COCCN=c1scc(-c2cccs2)n1/N=C(\C)c1ccco1 | ? | i | i | ? | ? | ?
Cc1cccc(N(CC(=O)Nc2ccccc2-c2ccccc2)S(=O)(=O)c2ccccc2)c1C | i | i | i | 23.1µM | ? | i
CC(=O)c1cccc(NS(=O)(=O)c2ccc(-c3cnc(C4CC4)o3)cc2)c1 | i | i | nt | 2.6µM | 4.1µM | i
SMILES | IL1B secr inh | TDP1 block | CtBP-E1A inh | DT40 TDP1 no CPT | DT40 TDP1 CPT | Six1-Eya2 inh
CS(=O)(=O)c1ccc2nc(NC(=O)CS(=O)(=O)c3ccc(Cl)cc3)sc2c1 | nt | i | nt | ? | i | nt
CC1(C)CC2CC(C)(CN2C(=O)c2cccs2)C1 (stereo not given) | i | i | i | 8.2µM | ? | i
COc1ccc(C(=O)Nc2ccc(NC(=O)C3CCCCC3)nc2)cc1 | i | i | i | i | i | i
CC1CCN(C(=O)c2cnn(-c3ccc(Cl)cc3)c2C2CCN(C(=O)OC(C)(C)C)CC2)CC1 | nt | i | nt | i | i | nt
Cc1oc2ccc(O)c(CN3CCOCC3)c2c1C(=O)Nc1cccc(C(F)(F)F)c1 | nt | i | nt | ? | 16µM | nt
COc1ccc(Cl)cc1NC(=O)CN1CCN(S(=O)(=O)c2ccc(F)cc2)CC1 | i | nt | i | i | i | i
Cc1ccccc1C(=O)Nc1cccc(-c2ccc3nncn3n2)c1 | i | i | i | 20.6µM | 23.1µM | i
CCOC(=O)N1CCC(NC(=O)c2ccc3c(c2)N(Cc2ccccc2)C(=O)c2ccccc2S3=O)CC1 (stereo not given) | nt | i | nt | i | i | nt
CCOC(=O)N1CCN(C(=O)C2CCN(S(=O)(=O)N(CC)CC)CC2)CC1 | i | i | i | i | i | i
CCOC(=O)C1=C(CS(=O)(=O)c2ccc(C(C)(C)C)cc2)NC(=O)NC1c1cccc(OC)c1 (stereo not given) | nt | i | nt | 16.4µM | 16.4µM | nt
Cc1ccc(N2CC(C)Cn3c2nc2c3c(=O)[nH]c(=O)n2C)cc1 (stereo not given) | i | nt | i | i | i | i
Cc1c2cnn(CC(=O)Nc3ccc(F)cc3F)c(=O)c2c(C)n1Cc1cccc(Cl)c1 | nt | i | nt | ? | i | nt
CCOC(=O)C1(CCc2ccccc2)CCN(Cc2ccn[nH]2)CC1 | i | i | i | ? | ? | i
CN(Cc1cn(C)nc1-c1ccc(Oc2ccccc2)cc1)Cc1cnc2ccccn12 | i | i | nt | 20.6µM | ? | i
N#C/C(=C/c1ccc(N2CCOCC2)o1)c1nc2ccccc2[nH]1 | i | i | i | ? | ? | ?
CC(C)(C)c1cc(C(c2cccnc2)N2CCN(CCO)CC2)cc(C(C)(C)C)c1O (stereo not given) | -102 | i | i | 2.3µM | 1.5µM | i
Fc1cc(F)cc(NC(=S)NCCCN2CCOCC2)c1 | i | i | i | i | i | i
Cc1cccc(C(=O)NC(=S)NNC(=O)c2cccs2)c1 | i | i | i | ? | i | i

Compound activity: PubChem, National Center for Advancing Translational Sciences (NCATS)
